Bioassay records (PubChem)
An excerpt weighted towards active compounds, which were near 9% of everything screened.
BAZ2B block – qHTS Assay for Inhibitors of BAZ2B; AlphaScreen BAZ2B-H3K14Ac peptide displacement; Potency, µM (doses to about 114 µM), for inactives: top-dose activity change, negative = inhibition, most hits filed as inhibitors; hit rate 4.4% among 360,000; further: on the % scale 0 is the no-effect control and ±100 the full control effect; nearly all actives have a fitted effect of over 60% in size
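Compounds, titrated to a top concentration of 110 uM, were incubated 30 min at room temperature with preformed BAZ2B/acetyl-K14 H3 peptide complex (50 nM each). Proximity signal was measured by AlphaScreen after 20 min with beads.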
PLK1 PBD block – qHTS for Inhibitors of PLK1-PDB (polo-like kinase 1 - polo-box domain): Primary Screen. Serine/threonine-protein kinase PLK1 (Homo sapiens), P53350. Plk1 PBD binding of FITC phosphopeptide, fluorescence polarization. Potency, µM, for inactives: max response, negative = inhibition, actives largely listed as inhibitors. hit rate 2.8% among 360,000; further: series mostly up to about 57 µM; on the % scale 0 is the no-effect control and ±100 the full control effect; nearly all actives have a fitted effect of over 65% in size
JMJD2A Tudor – qHTS Assay for Inhibitors of JMJD2A-Tudor Domain. Lysine-specific demethylase 4A (Homo sapiens), O75164. AlphaScreen JMJD2A-Tudor / H3K4me3 peptide binding. Potency, µM (highest dose often 114 µM), for inactives: top-dose activity change, negative = inhibition, usual class: inhibitors. hit rate 4.4% among 390,000. AID 504339, 2011; further: on the % scale 0 is the no-effect control and ±100 the full control effect; nearly all actives have a fitted effect of over 50% in size
HP1b binding inh – HTS for Inhibitors of HP1-beta Chromodomain Interactions with Methylated Histone Tails; hit rate 0.56% among 390,000; Potency, µM (doses to about 114 µM), for inactives: at the top dose activity change, negative = inhibition, hits mostly inhibitors; AID 540317, 2011; Chromobox protein homolog 1 (Homo sapiens), P83916; AlphaScreen HP1-beta / biotin-H3K9me3 peptide binding; further: nearly all actives have a fitted effect of over 70% in size
Target sequence (P83916 whole entry, looked up): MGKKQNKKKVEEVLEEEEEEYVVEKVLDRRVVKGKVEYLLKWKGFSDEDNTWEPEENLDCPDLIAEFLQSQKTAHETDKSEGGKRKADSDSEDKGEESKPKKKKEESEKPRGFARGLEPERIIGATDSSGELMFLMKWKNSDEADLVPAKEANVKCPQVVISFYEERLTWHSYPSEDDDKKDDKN
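AlphaScreen: HP1-beta (50 nM) preformed 30 min with biotin-H3(1-18)K9me3 peptide (50 nM) in PBS pH 7.4, 0.01% Tween-20. Compound added for 30 min at RT, then streptavidin donor/nickel chelate acceptor beads (10 ug/mL) for 30 min.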
ALOX12 inh – Primary qHTS assay for inhibitors of human arachidonate 12S-lipoxygenase (ALOX12): Round 2; Potency, µM (series often up to 108 µM), for the others: at the top dose activity change, negative = inhibition, hits mostly inhibitors; hit rate 1.1% among 580,000; AID 1671190, 2021; purified 12hLO, xylenol orange hydroperoxide absorbance; Polyunsaturated fatty acid lipoxygenase ALOX12 (Homo sapiens), P18054; further: on the % scale 0 is the no-effect control and ±100 the full control effect
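Hydroperoxide product was detected by ferrous iron/xylenol orange as the 573 to 405 nm absorbance ratio. Arachidonic acid at 40 uM (final) was turned over for 30 min at room temperature by 150 nM human 12hLO, pH 7.0 Hepes buffer, after 15 min compound preincubation.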
G9a block – qHTS Assay for Inhibitors of Histone Lysine Methyltransferase G9a. Potency, µM (highest dose often 102 µM), inactives show top-dose activity, negative = inhibition, most hits filed as inhibitors. G9a H3K9 monomethylation, AlphaScreen, 2 h. hit rate 8.8% among 350,000. Histone-lysine N-methyltransferase EHMT2 (Homo sapiens), Q96KQ7. AID 504332, 2011; further: on the % scale 0 is the no-effect control and ±100 the full control effect; nearly all actives have a fitted effect of over 75% in size
Target sequence (Q96KQ7 913-1193 limits assumed): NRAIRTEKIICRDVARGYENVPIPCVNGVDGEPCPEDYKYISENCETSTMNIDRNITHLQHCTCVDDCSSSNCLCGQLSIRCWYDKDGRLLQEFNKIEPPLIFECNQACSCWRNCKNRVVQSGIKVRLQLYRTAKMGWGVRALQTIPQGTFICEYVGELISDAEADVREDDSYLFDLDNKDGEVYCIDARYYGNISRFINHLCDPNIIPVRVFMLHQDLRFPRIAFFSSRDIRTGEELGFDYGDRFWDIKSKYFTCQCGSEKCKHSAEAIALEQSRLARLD
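Quantitative HTS format: methyltransferase activity on a biotin-tagged H3K9 peptide is measured by AlphaScreen, using a rabbit anti-monomethyl-H3K9 antibody with streptavidin donor and anti-IgG acceptor beads. Final levels are 20 nM enzyme, 500 nM peptide, 20 uM SAM; 2 h RT.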
Active calls of the source: *; ? = inconclusive; nt = no result given; [ ] = remark or other dose. The call rests on the fitted dose curve; in most records, active means well fitted curve in the direction sought with a large enough effect; inconclusive means small, poorly fitted or top-dose-only effect, or another doubt; inactive means no such curve, though single readings can be large; an effect the other way counts as inactive or inconclusive. Potency means the concentration at half of the fitted maximal effect.

SMILES	BAZ2B block	PLK1 PBD block	JMJD2A Tudor	HP1b binding inh	ALOX12 inh	G9a block
O=C(NNS(=O)(=O)c1ccc(F)cc1)c1ccccc1O	?	3.6%	1.7%	23.6%	0.0%	31.6µM*
O=C(O)c1cccc(-c2ccc(/C=c3/sc4nc5ccccc5n4c3=O)o2)c1	25.1µM*	0.5%	22.4µM*	?	0.0%	7.94µM*
Cc1ccccc1COc1ccc(/C=C(\C#N)C(N)=O)cc1	-11.4%	-8.3%	-5.4%	18.9%	1.1%	0.4%
O=C(O)CC(c1cccc(Cl)c1)n1cccc1 (centres undefined)	-4.7%	-11.4%	89.1µM*	0.7%	0.0%	-17.4%
CC(C)CCN1CC(Oc2cccc(C(=O)N3CCOCC3)c2)C1	nt	nt	nt	nt	-2.0%	nt
CN(CC(=O)Nc1cccc(F)c1)C(=O)Cn1c(=O)cnc2ccccc21	-2.3%	2.6%	-11.0%	21.9%	0.0%	?
C=CCNC(=S)Nc1ccc(C)cc1Cl	nt	nt	nt	nt	68.3%	nt
Cc1ccccc1N1CCN(CCC(=O)Nc2ccc(F)cc2)CC1	-35.4%	-0.2%	3.4%	33.0%	17.8µM*	5.1%[0.501 µM]
O=C(NCC(c1ccco1)N1CCc2ccccc21)c1ccc([N+](=O)[O-])cc1 (centres undefined)	-6.7%	-3.6%	-21.9%	-1.8%	-1.8%	26.0%[2.33 µM]
O=C(C1=C[C@@H]2[C@H]3C(=O)N(c4ccccc4Cl)C(=O)[C@H]3[C@@H](C(=O)c3ccc(Cl)cc3)N2C=C1)c1ccccc1	-38.8%	nt	nt	nt	nt	8.91µM*
Fc1ccccc1Sc1ccccc1CNC1=NCCN1	-9.9%	-19.0%	?	?	?	7.08µM*
Nc1nc(SCc2ccc(Cl)cc2Cl)c2ncn(C3OC(CO)C(O)C3O)c2n1 (centres undefined)	nt	-6.2%	-21.4%	22.3%	-28.7%	nt
Cc1cc(NC(=O)CCC(=O)N(Cc2ccco2)C2(C(=O)NC3CCCC3)CCCCC2)no1	2.1%	-20.6%	89.1µM*	-8.3%	6.2%	-4.1%
CCSc1nnc(NC(=O)CN2C(=O)C3CC=CCC3C2=O)s1 (centres undefined)	?	-4.6%	-3.4%	28.3%	-2.3%	28.4%[12.7 µM]
O=C(CCCNc1nc(Cl)nc2nc[nH]c12)NC1CC1	nt	nt	nt	nt	5.6%	nt
CCC(CC)C(=O)Nc1c(C)n(C)n(-c2ccccc2)c1=O	9.7%	-23.2%	2.9%	25.0%	-3.6%	-4.5%
Cc1cc(C)c(NC(=O)C2=Cc3sc4c(c3CS2)CCCC4)c(C)c1	nt	nt	nt	nt	28.2µM*	nt
Cc1cc(NC(=O)CN2C(=O)S/C(=C\c3ccccc3)C2=O)no1	5.6%	-13.7%	-0.7%	33.8%	-18.1%	53.2%[59 µM]
O=C(Nc1ccccc1)N1CCCC(c2nn(-c3ccc(Cl)cc3)c(=O)[nH]2)C1 (centres undefined)	nt	nt	nt	nt	3.1%	nt
C=CS(=O)(=O)c1ccc(Oc2ccc(S(=O)(=O)C=C)cc2)cc1	-3.0%	23.8µM*	-12.3%	9.1%	-11.9%	?
CSCCNC(C)=O	7.4%	nt	nt	nt	nt	-6.8%[59 µM]
COC(=O)c1ccc2nc(NC(=O)C3CC3)sc2c1	-20.1%	-14.1%	-9.2%	12.8%[57 µM]	-21.6%	5.6%
CC(=O)N1CCCc2cc(S(=O)(=O)N3CCCC(C(=O)N4CCN(c5cc(C)ccc5C)CC4)C3)ccc21 (centres undefined)	-30.6%[57.1 µM]	3.2%	3.98µM*	19.4%	-10.8%	1.6%
CCc1cc(C(=O)N2CCN(Cc3cc(OC)ccc3OC)CC2)sc1C	nt	nt	nt	nt	0.7%	nt
O=[N+]([O-])c1ccc(N2CCN(S(=O)(=O)c3ccccc3)CC2)cc1NCCN1CCOCC1	-30.8%	-0.6%	-33.2%	-3.0%	0.0%	20µM*
